# From PubChem BioAssay AID720598 (Broad Institute, 2013)
# Potency and affinity values are given separately. Activity calls are given as the source filed them.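 Rule for the calls: active = viability drop at all three exposure times, fitted half-maximal dose at most twice the top valid dose; inconclusive = exposure times disagree in their calls; inactive = inactive at every exposure time.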
# Test: HT-29 colorectal cell cytotoxicity over time, dose response, HRas target identification project, CellTiter-Glo, multiple timepoints, dry powder (AID 720598)
# Settings: HT-29 viability, CellTiter-Glo ATP luminescence, 8-48 h; series mostly up to 35 µM
row,SMILES,outcome
1,CCC(=O)N(c1ccc(OC)c(Cl)c1)C(C(=O)NCCc1ccccc1)c1cccs1 (configuration not stated),inactive
2,Cc1onc(C(=O)N2CCN(C(c3ccncc3)c3ccncc3)CC2)c1[N+](=O)[O-],inactive
